{"source": "paper PMC7862700", "about": "“An all-to-all approach to the identification of sequence-specific readers for epigenetic DNA modifications on cytosine”", "assay_in_all_cases": "DAPPL (digital affinity profiling via proximity ligation, sequencing); 10 mM Tris-HCl pH 7.5, 50 mM NaCl, 1 mM DTT, 4% glycerol, room temperature, 30 min; GST-TFs on glutathione beads, 16-mer random dsDNA library, 0.1% formaldehyde crosslink after washing; high values mean tight binding", "conditions_in_all_cases": "protein: recombinant; tags: N-terminal GST; dsDNA, one strand shown", "key": {"[1]": {"molecular_target": "T1, ELK1 (Homo sapiens, UniProt P19419 1-428)", "T1 sequence": "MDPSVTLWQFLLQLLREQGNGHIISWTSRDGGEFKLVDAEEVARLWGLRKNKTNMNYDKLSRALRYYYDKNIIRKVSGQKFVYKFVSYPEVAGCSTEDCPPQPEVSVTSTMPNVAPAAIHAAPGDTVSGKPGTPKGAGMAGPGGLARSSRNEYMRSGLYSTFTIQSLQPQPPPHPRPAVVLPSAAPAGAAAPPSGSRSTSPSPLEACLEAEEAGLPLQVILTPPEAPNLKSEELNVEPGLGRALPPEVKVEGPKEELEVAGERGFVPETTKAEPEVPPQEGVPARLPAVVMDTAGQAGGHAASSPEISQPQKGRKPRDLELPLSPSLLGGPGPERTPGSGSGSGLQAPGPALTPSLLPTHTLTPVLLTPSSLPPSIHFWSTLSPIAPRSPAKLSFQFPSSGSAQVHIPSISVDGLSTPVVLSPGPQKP", "in_short": "(§1)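 Binding signal is each hexamer's read frequency for a factor divided by its frequency in the tag-only sample. The factors were GST-fused human transcription factors from yeast, captured on glutathione beads, DNA-barcoded and pooled with that sample. Pools were incubated with 200 nmole of a random double-stranded 16-mer DNA library in Tris/NaCl/DTT/glycerol buffer at room temperature for 30 min, then washed, crosslinked with 0.1% formaldehyde, proximity-ligated with BsaI/T4 ligase (1 h, 37 °C), PCR-amplified and sequenced on an Illumina NextSeq500.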"}, "[2]": {"molecular_target": "T2, GABPA (Homo sapiens, UniProt Q06546 1-454)", "T2 sequence": "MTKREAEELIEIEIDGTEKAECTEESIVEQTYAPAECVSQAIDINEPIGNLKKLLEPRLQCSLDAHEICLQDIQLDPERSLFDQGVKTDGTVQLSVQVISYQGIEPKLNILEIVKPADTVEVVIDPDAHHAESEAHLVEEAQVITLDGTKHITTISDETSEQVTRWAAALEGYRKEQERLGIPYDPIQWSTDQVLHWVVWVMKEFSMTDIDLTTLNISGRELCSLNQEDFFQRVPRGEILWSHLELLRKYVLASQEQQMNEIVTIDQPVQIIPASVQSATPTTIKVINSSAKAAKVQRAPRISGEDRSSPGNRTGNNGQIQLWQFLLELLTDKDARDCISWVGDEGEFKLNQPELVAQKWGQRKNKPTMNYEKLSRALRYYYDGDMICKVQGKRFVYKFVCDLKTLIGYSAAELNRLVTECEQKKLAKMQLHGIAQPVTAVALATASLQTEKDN", "in_short": "as §1"}, "[3]": {"molecular_target": "T3, ERG (Homo sapiens, UniProt P11308 1-479)", "T3 sequence": "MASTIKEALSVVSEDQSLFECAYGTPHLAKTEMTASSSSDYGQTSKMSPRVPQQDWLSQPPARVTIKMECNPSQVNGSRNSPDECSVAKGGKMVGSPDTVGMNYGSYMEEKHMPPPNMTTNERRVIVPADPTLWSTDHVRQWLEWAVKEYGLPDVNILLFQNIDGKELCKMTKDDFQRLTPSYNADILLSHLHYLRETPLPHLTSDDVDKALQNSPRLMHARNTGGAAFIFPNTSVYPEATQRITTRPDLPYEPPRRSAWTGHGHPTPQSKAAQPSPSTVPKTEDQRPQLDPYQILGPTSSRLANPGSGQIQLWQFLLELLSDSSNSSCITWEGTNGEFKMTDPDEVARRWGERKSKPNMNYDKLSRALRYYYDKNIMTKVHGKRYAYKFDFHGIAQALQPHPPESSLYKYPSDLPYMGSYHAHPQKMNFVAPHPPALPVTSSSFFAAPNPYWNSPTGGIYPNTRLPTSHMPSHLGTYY", "in_short": "as §1"}, "[4]": {"molecular_target": "ELF1 (Homo sapiens, UniProt P32519 1-619)", "sequence (P32519 whole entry)": "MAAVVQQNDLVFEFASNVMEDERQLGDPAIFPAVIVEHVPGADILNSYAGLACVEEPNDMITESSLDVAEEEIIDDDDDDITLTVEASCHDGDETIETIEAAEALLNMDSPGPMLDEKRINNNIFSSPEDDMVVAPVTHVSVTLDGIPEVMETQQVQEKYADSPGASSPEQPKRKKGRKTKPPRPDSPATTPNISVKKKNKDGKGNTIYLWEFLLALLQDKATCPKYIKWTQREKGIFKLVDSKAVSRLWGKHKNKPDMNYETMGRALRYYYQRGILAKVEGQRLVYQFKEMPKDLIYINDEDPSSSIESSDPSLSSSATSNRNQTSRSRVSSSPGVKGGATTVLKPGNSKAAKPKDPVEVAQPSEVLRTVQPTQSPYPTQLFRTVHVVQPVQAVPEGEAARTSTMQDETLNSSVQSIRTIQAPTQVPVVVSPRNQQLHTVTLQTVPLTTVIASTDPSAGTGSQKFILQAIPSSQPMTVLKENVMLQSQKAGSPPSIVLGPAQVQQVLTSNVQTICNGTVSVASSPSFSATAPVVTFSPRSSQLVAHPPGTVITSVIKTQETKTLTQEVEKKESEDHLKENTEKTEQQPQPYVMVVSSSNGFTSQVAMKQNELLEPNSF", "in_short": "as §1"}, "[5]": {"molecular_target": "T4, EHF (Homo sapiens, UniProt Q9NZC4 1-300)", "T4 sequence": "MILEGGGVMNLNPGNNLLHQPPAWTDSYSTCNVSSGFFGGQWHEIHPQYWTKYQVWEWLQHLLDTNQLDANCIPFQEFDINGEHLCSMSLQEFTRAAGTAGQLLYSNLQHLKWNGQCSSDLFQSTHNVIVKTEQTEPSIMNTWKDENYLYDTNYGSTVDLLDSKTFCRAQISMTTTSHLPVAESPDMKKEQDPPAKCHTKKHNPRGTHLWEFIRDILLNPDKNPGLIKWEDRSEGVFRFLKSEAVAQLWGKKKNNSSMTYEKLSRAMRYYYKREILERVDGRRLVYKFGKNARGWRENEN", "in_short": "as §1"}, "[6]": {"molecular_target": "SPIB (Homo sapiens, UniProt Q01892 1-262)", "sequence (Q01892 whole entry)": "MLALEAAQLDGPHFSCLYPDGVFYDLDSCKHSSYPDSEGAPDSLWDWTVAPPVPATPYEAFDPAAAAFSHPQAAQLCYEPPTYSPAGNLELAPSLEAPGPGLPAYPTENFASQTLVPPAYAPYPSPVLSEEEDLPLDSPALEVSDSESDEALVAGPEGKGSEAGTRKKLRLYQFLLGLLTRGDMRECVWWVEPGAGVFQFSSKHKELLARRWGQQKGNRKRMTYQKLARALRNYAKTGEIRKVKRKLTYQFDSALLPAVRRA", "in_short": "as §1"}, "[7]": {"molecular_target": "T5, FEV (Homo sapiens, UniProt Q99581 1-238)", "T5 sequence": "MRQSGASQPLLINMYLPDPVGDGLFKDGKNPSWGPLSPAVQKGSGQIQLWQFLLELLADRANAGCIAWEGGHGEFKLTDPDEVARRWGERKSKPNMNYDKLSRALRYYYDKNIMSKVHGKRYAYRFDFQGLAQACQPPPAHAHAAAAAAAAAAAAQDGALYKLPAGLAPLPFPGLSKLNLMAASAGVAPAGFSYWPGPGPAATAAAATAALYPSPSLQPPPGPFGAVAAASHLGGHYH", "in_short": "as §1"}, "[8]": {"molecular_target": "ETV5 (Homo sapiens, UniProt P41161 1-510)", "sequence (P41161 whole entry)": "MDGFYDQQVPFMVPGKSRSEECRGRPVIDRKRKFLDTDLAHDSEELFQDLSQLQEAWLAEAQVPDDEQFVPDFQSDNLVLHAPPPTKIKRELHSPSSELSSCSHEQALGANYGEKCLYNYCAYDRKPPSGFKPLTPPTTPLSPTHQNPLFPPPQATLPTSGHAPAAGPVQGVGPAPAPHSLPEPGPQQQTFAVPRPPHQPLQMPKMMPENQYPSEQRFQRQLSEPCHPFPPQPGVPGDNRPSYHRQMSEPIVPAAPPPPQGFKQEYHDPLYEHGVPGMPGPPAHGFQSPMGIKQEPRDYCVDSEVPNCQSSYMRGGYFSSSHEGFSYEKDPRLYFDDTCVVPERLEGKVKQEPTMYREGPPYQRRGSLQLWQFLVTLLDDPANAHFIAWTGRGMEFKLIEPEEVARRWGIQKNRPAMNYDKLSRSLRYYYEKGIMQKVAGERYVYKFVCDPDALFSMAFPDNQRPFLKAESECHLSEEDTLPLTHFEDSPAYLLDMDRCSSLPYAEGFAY", "in_short": "as §1"}, "[9]": {"molecular_target": "ELF4 (Homo sapiens, UniProt Q99607 1-663)", "sequence (Q99607 whole entry)": "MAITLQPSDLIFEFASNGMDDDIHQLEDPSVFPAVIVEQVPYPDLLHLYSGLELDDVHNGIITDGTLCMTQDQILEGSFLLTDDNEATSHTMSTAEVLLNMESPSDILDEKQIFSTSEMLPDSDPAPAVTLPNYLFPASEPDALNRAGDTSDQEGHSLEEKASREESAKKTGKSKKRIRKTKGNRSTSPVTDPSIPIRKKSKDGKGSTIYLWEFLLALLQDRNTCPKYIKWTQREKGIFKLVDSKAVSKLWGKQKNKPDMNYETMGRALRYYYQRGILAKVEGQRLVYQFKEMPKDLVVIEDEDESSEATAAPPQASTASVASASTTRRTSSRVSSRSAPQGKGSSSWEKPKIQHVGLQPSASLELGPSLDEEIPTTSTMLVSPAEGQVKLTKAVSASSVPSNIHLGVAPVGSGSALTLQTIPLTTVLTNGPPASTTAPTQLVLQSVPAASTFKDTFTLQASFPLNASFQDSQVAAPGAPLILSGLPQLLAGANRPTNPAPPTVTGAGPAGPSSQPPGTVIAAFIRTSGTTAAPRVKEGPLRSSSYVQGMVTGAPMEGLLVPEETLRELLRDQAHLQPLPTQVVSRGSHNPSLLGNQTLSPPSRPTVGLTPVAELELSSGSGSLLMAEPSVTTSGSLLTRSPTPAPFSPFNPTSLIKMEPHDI", "in_short": "as §1"}, "[10]": {"molecular_target": "T6, ETV2 (Homo sapiens, UniProt O00321 1-342)", "T6 sequence": "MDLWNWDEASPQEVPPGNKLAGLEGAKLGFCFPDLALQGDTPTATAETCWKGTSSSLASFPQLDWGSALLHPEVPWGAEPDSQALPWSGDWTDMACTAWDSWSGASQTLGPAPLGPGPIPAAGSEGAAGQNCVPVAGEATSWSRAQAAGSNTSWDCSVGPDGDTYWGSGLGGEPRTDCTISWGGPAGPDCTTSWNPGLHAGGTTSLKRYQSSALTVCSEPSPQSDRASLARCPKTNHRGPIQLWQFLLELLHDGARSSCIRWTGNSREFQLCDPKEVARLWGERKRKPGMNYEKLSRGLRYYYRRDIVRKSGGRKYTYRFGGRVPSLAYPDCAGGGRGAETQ", "in_short": "as §1"}, "[11]": {"molecular_target": "T7, ELF3 (Homo sapiens, UniProt P78545 1-371)", "T7 sequence": "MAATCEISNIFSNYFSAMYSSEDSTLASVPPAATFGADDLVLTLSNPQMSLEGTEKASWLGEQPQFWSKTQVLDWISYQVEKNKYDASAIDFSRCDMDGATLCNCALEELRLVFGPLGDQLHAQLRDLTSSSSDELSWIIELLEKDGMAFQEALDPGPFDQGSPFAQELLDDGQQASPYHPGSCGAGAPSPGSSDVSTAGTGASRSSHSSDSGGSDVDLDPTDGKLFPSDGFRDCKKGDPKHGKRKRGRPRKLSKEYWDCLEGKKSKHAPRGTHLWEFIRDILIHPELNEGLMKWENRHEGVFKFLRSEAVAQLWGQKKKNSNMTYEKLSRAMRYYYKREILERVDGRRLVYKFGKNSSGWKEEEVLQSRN", "in_short": "as §1"}, "[12]": {"molecular_target": "ETV1 (Homo sapiens, UniProt P50549 1-477)", "sequence (P50549 whole entry)": "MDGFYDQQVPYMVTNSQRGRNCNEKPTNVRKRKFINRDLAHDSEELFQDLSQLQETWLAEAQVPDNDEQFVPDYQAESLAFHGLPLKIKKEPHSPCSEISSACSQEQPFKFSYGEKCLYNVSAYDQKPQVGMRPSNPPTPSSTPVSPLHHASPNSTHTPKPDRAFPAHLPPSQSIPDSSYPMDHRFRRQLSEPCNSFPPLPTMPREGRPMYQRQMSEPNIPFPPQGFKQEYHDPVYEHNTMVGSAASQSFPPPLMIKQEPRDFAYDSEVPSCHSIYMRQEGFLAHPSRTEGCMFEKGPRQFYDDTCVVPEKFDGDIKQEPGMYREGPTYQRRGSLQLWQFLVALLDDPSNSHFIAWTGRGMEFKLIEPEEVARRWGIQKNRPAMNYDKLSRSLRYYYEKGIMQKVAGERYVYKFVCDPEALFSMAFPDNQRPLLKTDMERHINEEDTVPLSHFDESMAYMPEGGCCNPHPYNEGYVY", "in_short": "as §1"}, "[13]": {"molecular_target": "T8, ERF (Homo sapiens, UniProt P50548 1-548)", "T8 sequence": "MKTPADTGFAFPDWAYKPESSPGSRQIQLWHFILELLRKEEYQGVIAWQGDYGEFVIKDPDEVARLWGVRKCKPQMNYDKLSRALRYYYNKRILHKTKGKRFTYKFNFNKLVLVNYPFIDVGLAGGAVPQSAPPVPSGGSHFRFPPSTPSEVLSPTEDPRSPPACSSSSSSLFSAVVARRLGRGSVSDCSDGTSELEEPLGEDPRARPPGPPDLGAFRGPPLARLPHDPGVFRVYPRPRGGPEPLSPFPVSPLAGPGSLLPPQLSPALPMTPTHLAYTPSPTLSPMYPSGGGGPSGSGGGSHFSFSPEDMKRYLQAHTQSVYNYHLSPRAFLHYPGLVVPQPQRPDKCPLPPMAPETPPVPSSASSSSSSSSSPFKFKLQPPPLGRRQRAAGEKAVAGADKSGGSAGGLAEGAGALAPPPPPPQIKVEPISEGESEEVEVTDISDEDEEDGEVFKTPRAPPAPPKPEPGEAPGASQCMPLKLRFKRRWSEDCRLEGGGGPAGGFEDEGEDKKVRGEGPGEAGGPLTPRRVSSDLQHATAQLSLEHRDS", "in_short": "as §1"}, "[14]": {"molecular_target": "T9, SPDEF (Homo sapiens, UniProt O95238 1-335)", "T9 sequence": "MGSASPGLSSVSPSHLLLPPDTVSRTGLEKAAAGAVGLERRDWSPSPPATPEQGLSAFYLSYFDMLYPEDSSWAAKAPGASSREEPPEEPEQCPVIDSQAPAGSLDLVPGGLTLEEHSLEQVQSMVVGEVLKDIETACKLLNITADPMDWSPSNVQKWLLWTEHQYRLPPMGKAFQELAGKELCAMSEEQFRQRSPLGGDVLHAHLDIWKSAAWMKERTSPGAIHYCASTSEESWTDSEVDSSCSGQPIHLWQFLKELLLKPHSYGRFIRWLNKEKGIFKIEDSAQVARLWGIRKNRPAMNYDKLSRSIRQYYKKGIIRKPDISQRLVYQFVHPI", "in_short": "as §1"}, "[15]": {"molecular_target": "T10, ETV3 (Homo sapiens, UniProt P41162-2 1-143)", "T10 sequence": "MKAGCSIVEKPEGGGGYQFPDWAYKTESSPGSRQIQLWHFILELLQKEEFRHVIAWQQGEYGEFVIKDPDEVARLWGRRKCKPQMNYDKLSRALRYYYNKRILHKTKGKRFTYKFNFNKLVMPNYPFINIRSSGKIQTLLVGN", "in_short": "as §1"}}, "data": [{"sequence": "TCGTAT", "values": [{"measurement": "binding signal", "setting": "[1]", "value": "1.08 fold enrichment (6-mer frequency, TF over GST control)"}, {"measurement": "binding signal", "setting": "[2]", "value": "1.01 fold enrichment (6-mer frequency, TF over GST control)"}, {"measurement": "binding signal", "setting": "[3]", "value": "1.03 fold enrichment (6-mer frequency, TF over GST control)"}, {"measurement": "binding signal", "setting": "[4]", "value": "1.03 fold enrichment (6-mer frequency, TF over GST control)"}, {"measurement": "binding signal", "setting": "[5]", "value": "1 fold enrichment (6-mer frequency, TF over GST control)"}, {"measurement": "binding signal", "setting": "[6]", "value": "1.07 fold enrichment (6-mer frequency, TF over GST control)"}, {"measurement": "binding signal", "setting": "[7]", "value": "1.05 fold enrichment (6-mer frequency, TF over GST control)"}, {"measurement": "binding signal", "setting": "[8]", "value": "1.02 fold enrichment (6-mer frequency, TF over GST control)"}, {"measurement": "binding signal", "setting": "[9]", "value": "1.02 fold enrichment (6-mer frequency, TF over GST control)"}, {"measurement": "binding signal", "setting": "[10]", "value": "1.12 fold enrichment (6-mer frequency, TF over GST control)"}, {"measurement": "binding signal", "setting": "[11]", "value": "1.05 fold enrichment (6-mer frequency, TF over GST control)"}, {"measurement": "binding signal", "setting": "[12]", "value": "1 fold enrichment (6-mer frequency, TF over GST control)"}, {"measurement": "binding signal", "setting": "[13]", "value": "1.06 fold enrichment (6-mer frequency, TF over GST control)"}, {"measurement": "binding signal", "setting": "[14]", "value": "1.05 fold enrichment (6-mer frequency, TF over GST control)"}, {"measurement": "binding signal", "setting": "[15]", "value": "1.05 fold enrichment (6-mer frequency, TF over GST control)"}]}]}
